This note sets out measurements from PubChem BioAssay (Tox21).

The target of assay [1] is Luciferin 4-monooxygenase (Photinus pyralis) (UniProt P08659). The assay is described as follows: qHTS assay to identify small molecule inhibitors of firefly luciferase (AID 1224835). Also: nearly all actives have a fitted effect of over 25% in size. Also: potency is read from the fitted curve at half-maximal effect. In outline:
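Biochemical qHTS: compounds run as interplate titrations against purified firefly enzyme, with D-luciferin and ATP each at its KM concentration. Light output recorded by CCD imaging.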

A short description of assay [2]: qHTS assay to identify small molecule agonists of the constitutive androstane receptor (CAR) signaling pathway - cell viability counter screen (AID 1224836). Also: nearly all actives have a fitted effect of over 45% in size. In outline: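 23 h treatment, 37 C, 5% CO2. Cell line: HepG2 stably expressing hCAR with a CYP2B6-2.2kb construct. Co-treatment: PK11195, 0.75 uM final. Read-out: CellTiter-Fluor fluorescence intensity.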
Assay [3] can be described thus: qHTS assay to identify small molecule antagonists of the constitutive androstane receptor (CAR) signaling pathway - cell viability counter screen (AID 1224837). Also: nearly all actives have a fitted effect of over 45% in size. In outline:
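HepG2 cells stably expressing hCAR and a CYP2B6-2.2kb reporter were plated and pre-incubated 4 hr at 37 C/5% CO2, then given compounds at 15 concentrations plus 50 nM CITCO (final). After 23 hr, viability was read by CellTiter-Fluor fluorescence.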

In assay [4] the target is Nuclear receptor subfamily 1 group I member 3 (Homo sapiens) (UniProt Q14994). Put plainly: qHTS assay to identify small molecule agonists of the constitutive androstane receptor (CAR) signaling pathway (AID 1224839).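 Also: HepG2 cells stably carrying human CAR and a CYP2B6 luciferase reporter; nearly all actives have a fitted effect of over 15% in size.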 In outline: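 Compounds tested at 15 concentrations on HepG2 cells stably harbouring hCAR and CYP2B6-2.2kb reporter constructs, co-treated with PK11195 (0.75 uM final), 24 h at 37 C; luminescent reporter signal quantified.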
Nuclear receptor subfamily 1 group I member 3 (Homo sapiens), sequence (Q14994 whole entry, looked up): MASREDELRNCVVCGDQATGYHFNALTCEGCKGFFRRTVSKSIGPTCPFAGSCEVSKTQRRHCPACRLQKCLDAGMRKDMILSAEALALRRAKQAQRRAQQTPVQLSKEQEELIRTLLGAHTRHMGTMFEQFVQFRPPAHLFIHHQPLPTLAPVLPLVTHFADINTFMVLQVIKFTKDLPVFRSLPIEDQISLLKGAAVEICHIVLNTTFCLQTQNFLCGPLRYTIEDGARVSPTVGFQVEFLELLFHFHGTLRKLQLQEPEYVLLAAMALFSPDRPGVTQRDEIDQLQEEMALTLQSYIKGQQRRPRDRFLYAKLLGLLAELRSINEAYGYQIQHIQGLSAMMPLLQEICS

The nature of assay [5]: qHTS assay to identify small molecule antagonists of the estrogen related receptor signaling pathway with the pleiotropic PPARgamma coactivator (PGC) from Tox21 10K library - cell viability counter screen (AID 1224840; active = well fitted cell-killing curve with a large enough effect in the repeat runs, not every such curve was filed as active; also: nearly all actives have a fitted effect of over 40% in size). In outline: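 PGC/ERR cells were seeded at 2,000 cells/well and left 6 hours at 37 C/5% CO2 before pin-tool addition of compounds in DMSO. After 17.5 hours at 37 C, CellTiter-Fluor was added and fluorescence read 30 minutes later.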

The nature of assay [6]: qHTS assay to identify small molecule antagonists of the estrogen related receptor signaling pathway with the pleiotropic PPARgamma coactivator (PGC) from Tox21 10K library (AID 1224841; call rule not given here; also: actives are mostly falling curves and most rising ones were filed inactive; nearly all actives have a fitted effect of over 50% in size). In outline: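 PGC/ERR reporter cells were seeded at 2,000 cells/well and held 6 hours at 37 C/5% CO2 before pin-tool addition of compounds in DMSO. After 18 hours at 37 C, One-Glo was added and luminescence read after 30 minutes at room temperature.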

A short description of assay [7]: qHTS assay to identify small molecule agonists of the estrogen related receptor signaling pathway with the pleiotropic PPARgamma coactivator (PGC) from Tox21 10K library (AID 1224842). Also: nearly all actives have a fitted effect of over 15% in size. In outline:
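PGC/ERR reporter cell line, 2,000 cells per well, incubated 6 h at 37 C before 23 nL compound in DMSO was added. After 18 h at 37 C, One-Glo luminescence read following 30 min at room temperature.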

Assay [8] concerns the target Thyrotropin receptor (Homo sapiens) (UniProt P16473). The assay is described as follows: qHTS assay to identify small molecule agonists of the thyroid stimulating hormone receptor (TSHR) signaling pathway (AID 1224843; calls by dose curve; also: nearly all actives have a fitted effect of over 45% in size). In outline:
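TSHR-HEK293 cells in agonist mode, 30 min room-temperature step, then cAMP measured by competitive HTRF (cAMP-d2 with anti-cAMP cryptate) after 1 h at room temperature. Tested at 15 concentrations in triplicate.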

The nature of assay [9]: qHTS assay to identify small molecule agonists of the hypoxia (HIF-1) signaling pathway - cell viability counter screen (AID 1224844; calls by dose curve; also: nearly all actives have a fitted effect of over 50% in size). In outline: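 HRE-bla ME-180 cells in medium with 0.5% dialyzed FBS were preincubated 5 hrs at 37C, exposed to compounds for 17 hrs, then viability was read as CellTiter-Glo luminescence after 30 min at room temperature, in the reporter wells.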

Assay [10] can be described thus: qHTS assay to identify small molecule agonists of H2AX (AID 1224845; active = well fitted activation curve with a large enough effect in the signal ratio in the repeat runs, not every such curve was filed as active; the % refers to the signal ratio). In outline: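 Wild-type CHO-K1 cells, plated overnight, exposed 3hr at 37C to 15 concentrations (0.76% DMSO final). Lysed, then HTRF anti-pH2AX (S139) cryptate and anti-H2AX-d2 antibodies, 24 hr room temperature; 665/620 nm emission read.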
Assay [11] in a line: qHTS assay to identify small molecule agonists of the estrogen related receptor (ERR) signaling pathway from Tox21 library (AID 1224849; calls by dose curve; also: nearly all actives have a fitted effect of over 15% in size). Particulars: ERR reporter cell line, ONE-Glo luciferase, 18 h; at 92.4 µM (top of the series) unless noted. In outline:
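ERR reporter cell line (NTP) seeded, rested 6 h at 37 C/5% CO2, then pinned with Tox21 compounds in DMSO. After 18 h at 37 C, ONE-Glo luciferase luminescence was read following 30 min at room temperature.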

The nature of assay [12]: qHTS RealTime-Glo MT Cell Viability Assay in HepG2 cells - 24 hour (AID 1224867). Also: nearly all actives have a fitted effect of over 50% in size. In outline: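 Tox21 10K library screened in qHTS format on HepG2 cells carrying RealTime-Glo reagents. Compounds were added after a 5 h preincubation, and the luminescent signal from continuous culture was measured repeatedly during 40 h treatment.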
Assay [13] in a line: qHTS RealTime-Glo MT Cell Viability Assay in HEK293 cells - 32 hour (AID 1224868). Also: top concentration of the series differs between compounds; nearly all actives have a fitted effect of over 50% in size. In outline:
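Luminescence generated by NanoLuc from substrate produced by living HEK293 cells served as the viability signal. Each value reflects the reading at its stated time point during continuous 40 h compound exposure at 37 C.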

The nature of assay [14]: A CellTox Green Cytotoxicity Assay to monitor cytotoxicity in HEK293 cells - 0 hour (AID 1224869). Also: nearly all actives have a fitted effect of over 50% in size. In outline: (§1)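 HEK293 cells premixed with CellTox Green dye were seeded at 600 cells/well and left 5 h at 37 C/5% CO2 before pin transfer of 23 nL compound in DMSO. Fluorescence from dye bound to dead-cell DNA was read during 40 h treatment.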
Assay [15] in a line: qHTS RealTime-Glo MT Cell Viability Assay in HepG2 cells - 40 hour (AID 1224870). Also: nearly all actives have a fitted effect of over 50% in size. In outline: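 HepG2 cells (600/well) mixed with RealTime-Glo MT reagent, settled 5 h at 37 C/5% CO2 before compound addition. Nonlytic NanoLuc luminescence from viable-cell prosubstrate reduction read repeatedly during 40 h treatment at 37 C.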
Assay [16] in a line: A CellTox Green Cytotoxicity Assay to monitor cytotoxicity in HEK293 cells - 40 hour (AID 1224871). Also: nearly all actives have a fitted effect of over 45% in size. In outline:
as §1

Assay [17] addresses Nuclear receptor subfamily 1 group I member 3 (Homo sapiens) (UniProt Q14994). The assay is described as follows: qHTS assay to identify small molecule antagonists of the constitutive androstane receptor (CAR) signaling pathway (AID 1224838). Also: nearly all actives have a fitted effect of over 40% in size. In outline:
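HepG2 cells stably co-transfected with hCAR and a CYP2B6-2.2kb luciferase reporter were seeded 4 h before compound addition at 15 concentrations. Cells were stimulated with 50 nM CITCO (final) for 24 h at 37 C; luciferase luminescence was then read.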

Assay [18] in a line: qHTS assay to identify small molecule agonists of the hypoxia (HIF-1) signaling pathway (AID 1224846; active = well fitted activation curve with a large enough effect in the signal ratio in the repeat runs, not every such curve was filed as active; the % refers to the signal ratio). In outline:
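HRE-bla ME-180 cells (beta-lactamase reporter under hypoxia response element) were plated at 2,000 cells/well in medium with 0.5% dialyzed FBS, rested 5 hrs, then given compounds in DMSO for 17 hrs at 37C, 5% CO2. Reporter induction was read with CCF4-AM FRET substrate.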

Assay [19] is described as follows: qHTS assay to identify small molecule agonists of H2AX - cell viability counter screen (AID 1224847; calls by dose curve; also: top concentration of the series differs between compounds; nearly all actives have a fitted effect of over 30% in size). In outline: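 Compounds tested at 15 concentrations were incubated 3 hr at 37C with wild-type CHO-K1 cells; cellular ATP-based luminescence (CellTiter-Glo) indicated viability.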
The nature of assay [20]: qHTS assay to identify small molecule antagonists of the estrogen related receptor (ERR) signaling pathway from Tox21 library (AID 1224848). Also: nearly all actives have a fitted effect of over 50% in size. In outline: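 ERR reporter cell line (from NTP) seeded 2,000 cells/well, rested 6 h at 37 C/5% CO2, then pin-dosed with compounds in DMSO. After 18 h at 37 C, ONE-Glo added; luminescence read after 30 min at room temperature.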

Molecules are shown by their SMILES. A number with no mark means an inactive call. Records with an inconclusive call do not appear. Active and inactive are the calls of the source. Unless noted, calls follow the shape of the dose curve; as a rule, active = well fitted curve in the direction sought with a large enough effect in the repeat runs; inconclusive = weak or mixed curves; inactive = no such curve, though single readings can be large; an effect the other way counts as inactive or inconclusive.
% is scaled to controls: 0 for no effect and ±100 for the full control effect.

Luciferin 4-monooxygenase (Photinus pyralis), sequence (P08659 whole entry, looked up): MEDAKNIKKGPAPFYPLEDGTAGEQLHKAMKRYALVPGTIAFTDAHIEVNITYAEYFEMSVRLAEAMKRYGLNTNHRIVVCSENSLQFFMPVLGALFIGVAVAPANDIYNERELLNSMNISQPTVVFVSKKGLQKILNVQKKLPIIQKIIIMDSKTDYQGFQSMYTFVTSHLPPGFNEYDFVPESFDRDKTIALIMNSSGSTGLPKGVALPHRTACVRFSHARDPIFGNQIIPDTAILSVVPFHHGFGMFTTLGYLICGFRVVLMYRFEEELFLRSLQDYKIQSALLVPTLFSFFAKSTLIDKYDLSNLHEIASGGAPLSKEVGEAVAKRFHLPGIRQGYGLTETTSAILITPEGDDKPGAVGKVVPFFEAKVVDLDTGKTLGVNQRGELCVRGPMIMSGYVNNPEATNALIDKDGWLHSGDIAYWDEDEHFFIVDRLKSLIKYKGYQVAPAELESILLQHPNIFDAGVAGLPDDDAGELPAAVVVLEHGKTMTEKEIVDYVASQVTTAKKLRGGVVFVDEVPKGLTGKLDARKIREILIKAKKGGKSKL
Thyrotropin receptor (Homo sapiens), sequence (P16473 whole entry, looked up): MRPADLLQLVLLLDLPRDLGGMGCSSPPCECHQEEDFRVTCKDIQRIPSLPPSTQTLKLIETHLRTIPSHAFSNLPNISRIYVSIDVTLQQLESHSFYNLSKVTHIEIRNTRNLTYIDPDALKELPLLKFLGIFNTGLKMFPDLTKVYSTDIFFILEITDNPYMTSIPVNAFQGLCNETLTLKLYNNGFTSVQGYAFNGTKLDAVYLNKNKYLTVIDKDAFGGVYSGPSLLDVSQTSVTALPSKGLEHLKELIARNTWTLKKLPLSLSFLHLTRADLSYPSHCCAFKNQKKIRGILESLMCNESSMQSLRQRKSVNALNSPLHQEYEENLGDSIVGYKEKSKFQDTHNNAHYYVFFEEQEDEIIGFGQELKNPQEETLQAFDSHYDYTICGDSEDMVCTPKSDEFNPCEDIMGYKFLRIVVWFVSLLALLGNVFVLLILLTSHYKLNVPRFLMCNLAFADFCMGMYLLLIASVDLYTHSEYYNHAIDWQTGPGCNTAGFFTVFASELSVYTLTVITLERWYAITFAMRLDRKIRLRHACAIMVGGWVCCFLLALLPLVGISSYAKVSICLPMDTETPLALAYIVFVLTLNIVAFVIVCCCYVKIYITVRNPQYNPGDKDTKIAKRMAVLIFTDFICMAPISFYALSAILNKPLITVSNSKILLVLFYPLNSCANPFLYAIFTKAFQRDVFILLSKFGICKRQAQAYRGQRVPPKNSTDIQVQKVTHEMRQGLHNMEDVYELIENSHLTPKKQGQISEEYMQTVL

As to `Cc1ccsc1/C=C/C1=NCCCN1C`, the Potency entry in assay [1], in [2], in assay [3], in assay [4], in [6] and in assay [8] was “inactive” throughout. Further, the Potency result in assay [13] and in assay [16] was “inactive” in each case. Besides, the result in [5], in assay [7], in [9], in assay [10], in assay [12] and in assay [14] was inactive. Also, the result in [15] was inactive. For the same compound, in [11], the activity change, positive = activation is -1.39% [at 42.5 µM].
In the case of `CCC(C=O)CC`, the Potency result in assay [1], in assay [2], in [3], in assay [6], in [19] and in [20] was “inactive” each time. In addition, the Potency entry in assay [13] and in assay [16] was “inactive” throughout. Moreover, the result in [17], in assay [5], in assay [9], in [10], in assay [18] and in [12] was inactive. In addition, the result in assay [14] was inactive. The activity change, positive = activation in assay [11] was 2.68%.
With `C=C(C)C(=O)OCc1ccccc1`, the Potency entry in [1], in assay [2], in assay [3], in assay [4], in assay [6] and in assay [19] was “inactive” throughout. Moreover, the Potency entry in [20], in assay [13] and in assay [16] was “inactive” in each case. The call in [5], in [7], in [9], in [10], in assay [18] and in [14] was inactive. Moreover, the result in [15] was inactive. Further, the activity change, positive = activation in assay [11] was 1.9%.
For the compound `CCCCNC1CC(C)(C)NC(C)(C)C1`, the Potency entry in assay [1], in assay [2], in [3], in assay [4], in assay [6] and in assay [13] was “inactive” throughout. Moreover, in assay [16], the Potency entry is “inactive”. The outcome in assay [5], in assay [7], in assay [9], in [10], in assay [18] and in [12] was inactive. The compound was classed as inactive in assay [14] and in [15]. Moreover, the activity change, positive = activation in [11] is 8.08%.
Consider `C#CC(C)N(C)C(=O)Nc1ccc(Cl)cc1` (stereo not drawn), for which, in [1], the Potency was 63.2 µM (active). For the same compound, the Potency result in assay [2], in assay [3], in assay [6], in assay [19], in assay [20] and in assay [16] was “inactive” each time. For the same compound, the compound was called inactive in [17], in [5], in [7], in assay [9], in assay [10] and in assay [12]. The compound was classed as inactive in assay [14] and in [15]. Also, the activity change, positive = activation in assay [11] is 5.26%.
With `Cc1cc(C(C)(C)C)c(O)c(C)c1CC1=NCCN1`, the Potency result in assay [1], in assay [2], in assay [3], in assay [8], in [19] and in assay [13] was “inactive” throughout. The Potency result in assay [16] was “inactive”. The result in [17], in assay [5], in assay [9], in assay [10], in [12] and in assay [14] was inactive.
Turning to `COc1ccc2nc(SCc3ncc(C)c(OC)c3C)[nH]c2c1`, the Potency in assay [1] was 13.8 µM (active). Further, the Potency result in [2], in assay [3], in [8], in [20] and in [16] was “inactive” each time. Further, the outcome in assay [17], in [5], in [7], in assay [9], in assay [10] and in [18] was inactive. For the same compound, the compound was classed as inactive in [12], in [14] and in [15]. Further, the activity change, positive = activation in assay [11] was -13.6% [at 42.5 µM].
In the case of `Nc1ncnc(Nc2ccccc2)n1`, the Potency entry in assay [1], in assay [2], in assay [3], in assay [8], in assay [13] and in [16] was “inactive” each time. The outcome in assay [17], in [5], in assay [9], in assay [10], in [18] and in [12] was inactive. In addition, the outcome in assay [14] was inactive.
